The results in this text go back to PubChem BioAssay AID463173 (ICCB-Longwood Screening Facility, Harvard Medical School, 2010).

Hit rate of the full screen: of about 52,000 compounds, about 4,300 (8.3%) were called active. Rule as the data show it: active = survival mostly below about 52% (no sharp cut-off); inactive = mostly above about 56%. The entries come from a sample that favours actives as a whole.

This test concerns DeltatarO mutant. Put plainly: S. aureus survival, RN4220 and DeltatarO strains – OD600, teichoic acid synthesis inhibitors, primary screen (AID 463173). The following applies: S. aureus RN4220 wild type/DeltatarO growth, OD600, 18 h, active compounds read low, screened at 18.75 µg/mL (by protocol).
Regarding `COc1ccc(OC)c(CNC(=O)c2cc3ccc4cccnc4c3[nH]2)c1`, the survival was 112% (inactive).
To `Cc1cc(-c2nc3ncccc3o2)ccc1NC(=O)COc1cc(C)c(Cl)c(C)c1` belongs 65% (inactive).
To `CCOc1ccc(C(=O)c2oc3ccccc3c2NC(=O)c2cc(=O)c3ccc(C)cc3o2)cc1` belongs 134% (inactive).
Then `COc1ccc(CNC(=O)c2ccc(CSc3nc4ccncc4n3Cc3ccccc3F)cc2)cc1`, with 62% (inactive); and `Cc1ccc(C(=O)Nc2nnc(S(=O)(=O)N3CCc4ccccc43)s2)cc1`, with 26% (active); and `Cc1ccc(S(=O)(=O)Nc2cc3c(cc2Cl)n(C)c(=O)c(=O)n3C)cc1`, with 83% (inactive).
Regarding `COc1ccccc1C(=O)Nc1ccc(OCc2cc(=O)n3ccc(C)cc3n2)cc1`, the survival was 89% (inactive).
To `CCOc1ccc(NC(=O)CCS(=O)(=O)c2cc3c4c(c2)CCN4C(=O)CC3)cc1` belongs 74% (inactive); to `O=C(Cc1ccccc1)Nc1sc2c(c1C(=O)Nc1cccc(Cl)c1)CCCCC2`, 65% (inactive); to `CCNC(=O)c1c(NC(=O)c2nc(S(=O)(=O)CC)ncc2Cl)sc2c1CCCC2`, 34% (active).
Then `COc1ccccc1NC(=O)c1cc(S(=O)(=O)N2CCc3ccccc32)ccc1F`, with 81% (inactive).
To `CC(=O)Nc1ccc2c(c1)n(C)c(=O)n2C` belongs 85% (inactive).
In the case of `O=C(CN(C(=O)Cn1nnc(-c2ccc(F)cc2)n1)c1ccccc1C(F)(F)F)NCc1ccco1`, the survival is 98% (inactive).
With `CC(=O)c1ccccc1OCC(O)Cn1c(CO)nc2ccccc21` (stereo not given), the survival is 59% (inactive).
Then `COc1ccccc1N1CCN(CCCNC(=O)Cn2ncc3c([nH]c4ccccc43)c2=O)CC1`, with 55% (inactive); and `CC1CCc2onc(C(=O)N3CCN(c4ccccc4)CC3)c2C1` (stereo not given), with 117% (inactive); and `CCc1nnc(NC(=O)c2nc(SCc3ccccc3F)ncc2Cl)s1`, with 31% (active).
Then `COc1ccc(NC(=O)Cc2coc3cc(C)cc(C)c23)c(OC)c1`, with 60% (inactive).
To `CCN(c1ccc(Cl)cc1)S(=O)(=O)c1nnc(NC(=O)C2CCCCC2)s1` belongs 74% (inactive); to `CCCC(=O)Nc1ccc(NC(=O)c2sc3ccccc3c2Cl)cc1`, 109% (inactive).
For `O=C(NCc1ccccc1)c1ccc2c(c1)CCN2S(=O)(=O)c1ccccc1`, the survival is 36% (active).
In the case of `CC(C)Cc1ccc(S(=O)(=O)Nc2cc3c(cc2N2CCOCC2)n(C)c(=O)c(=O)n3C)cc1`, the survival was 79% (inactive).
To `COc1ccc(C(=O)Nc2nc3c(s2)Cc2c(Br)ccc(OC)c2-3)cc1OC` belongs 36% (active); to `CCOc1ccc(C(=O)OCc2cc(=O)n3nc(C4CC4)sc3n2)cc1`, 80% (inactive).
Consider `Cc1nn(Cc2noc(C(=O)NCc3cccc(F)c3)n2)c(C)c1Br`, for which the survival is 71% (inactive).
